# Reference: PubChem BioAssay (EPA / NIEHS)
# Activity calls are given as the source filed them. The calls were made as follows: active = hit-call score of the fitted dose curve at least 0.9, where 1 is the maximum; inactive = score below 0.9.
# Read-out: Intercellular Adhesion Molecule 1 (ICAM1), ICAM1 (gene 3383)
# Assay: BSK_KF3CT_ICAM1: BioMAP Diversity Plus: KF3CT Assay for Intercellular Adhesion Molecule 1 (ICAM1) Biomarker Activity (AID 2283067)
# Settings: primary human keratinocytes with fibroblasts; actives raise or lower the signal
# Procedure: BSK_KF3CT is a cell-based, multiplexed-readout assay that uses keratinocytes and foreskin fibroblasts, a human skin primary cell co-culture, with measurements taken at 24 hours after chemical dosing in a 96-well plate.BSK_KF3CT_ICAM1 is an assay component measured in the BSK_KF3CT assay. It measures ICAM-1 antibody related to regulation of gene expression using ELISA technology.Data from the assay component BSK_KF3CT_ICAM1 was analyzed into 1 assay endpoint. This assay endpoint, BSK_KF3CT_ICAM1, was analyzed with bidirectional fitting relative to DMSO as the negative control and baseline of activity. Using a type of binding reporter, gain or loss-of-signal activity can be used to understand changes in the signaling as they relate to the gene ICAM1. Furthermore, this assay endpoint can be referred to as a primary readout, because this assay has produced multiple assay endpoints where this one serves a signaling function. To generalize the intended target to other relatable targets, this assay endpoint is annotated to the cell adhesion molecules intended target family, where the subfamily is Immunoglobulin CAM.
# The levels of cell surface (or secreted, indicated by the prefix "s") biomarker endpoints were measured by ELISA. Overt cytotoxicity to cells in confluent adherent cultures (all systems other than the BT system) was assessed by measuring total protein levels using sulforhodamine B (SRB) staining in parallel cultures at the time of biomarker measurements, indicated as SRB endpoints. For proliferation assays for adherent cell types, individual cell types are cultured at sub-confluence and relative cell numbers quantified by SRB staining at time points optimized for each system (48 h: 3C and CASM3C systems; 72 h: BT and HDF3CGF systems; 96 h: SAg system). SRB was performed by staining cells with 0.1% SRB after fixation with 10% TCA and reading wells at 560 nm.Viability and proliferation of PBMC (T cells) was quantified by Alamar Blue reduction for the SAg and BT systems. For PBMC viability (referred to as PBMC Cytotoxicity within the assay endpoint names), cells were plated (75,000/well in a 96-well plate) and then chemical samples added for 1 h before addition of activators, SEB and TSST-1 (20 ng/mL final concentration each). Cells were incubated for 90 h. Then, Alamar Blue (20 uL/well) (Invitrogen, Cat DAL1100) was added for 6 h, and the plates were read with a fluorescence microplate reader at 546/580 nm (excitation/emission). For PBMC proliferation, cells were plated and activated as above but incubated for only 16 h prior to addition of Alamar Blue. Plates were read after 6 h.
SMILES,outcome,AC50
CCCCC(CC)COP(=O)(Oc1ccccc1)Oc1ccccc1 (stereo not given),inactive,
N#Cc1cc([N+](=O)[O-])ccc1N,inactive,
Nc1cc2c3c(c1)C(c1ccccc1)=N[C@@H](NC(=O)c1cccnc1)C(=O)N3CC2,inactive,
C=CC(=O)OCC(CC)(COC(=O)C=C)COC(=O)C=C,,2.16 µM (active)
O=S1(=O)OCC2C(CO1)C1(Cl)C(Cl)=C(Cl)C2(Cl)C1(Cl)Cl (stereo not given),inactive,
CCCCc1ccccc1,inactive,
Cc1ccc(O)cc1C,inactive,
COP(=O)(O)OC,inactive,
Cc1ccc(N)cc1N,inactive,
CCOP(=S)(OCC)SCSc1ccc(Cl)cc1,inactive,
Cc1ccc([N+](=O)[O-])cc1C,inactive,
CC(C)Nc1ccc(Nc2ccccc2)cc1,,20 µM (active)
O=S(=O)(F)C(F)(F)C(F)(F)C(F)(F)C(F)(F)C(F)(F)C(F)(F)C(F)(F)C(F)(F)F,inactive,
O=C(O)C(F)(OC(F)(F)C(F)(F)C(F)(F)F)C(F)(F)F (stereo not given),inactive,
CCOP(=S)(OCC)SCSCC,inactive,
CCCCN(CCCC)SN(C)C(=O)Oc1cccc2c1OC(C)(C)C2,inactive,
CCOP(=S)(Oc1ccc([N+](=O)[O-])cc1)c1ccccc1 (stereo not given),inactive,
O=c1ssc(Cl)c1Cl,,5.46 µM (active)
CN(C)C(=O)Cl,inactive,
CC(Cl)CN(C)C (stereo not given),inactive,

SMILES,outcome,AC50
CCN(CC)c1ccccc1,inactive,
NC(=O)C(F)(F)C(F)(F)F,inactive,
Cc1cccc(N)c1,inactive,
CC(C)(C)OOC(C)(C)C,inactive,
CCOP(=S)(NC(C)C)Oc1ccccc1C(=O)OC(C)C (stereo not given),inactive,
C=CC(=O)OCC(F)(F)C(F)F,inactive,
CCOS(=O)(=O)OCC,inactive,
N#Cc1c(-c2ccc(Cl)cc2)[nH]c(C(F)(F)F)c1Br,inactive,
Cc1ccc2c(c1N)C(=O)c1ccccc1C2=O,inactive,
O=P1(N(CCCl)CCCl)NCCCO1 (stereo not given),inactive,
CCC(C)(C)c1ccc(O)cc1,inactive,
FC(F)(F)C(F)(C(F)(F)F)C(F)(F)C(F)(F)CC1CO1 (stereo not given),inactive,
Nc1ccc([N+](=O)[O-])cc1Cl,inactive,
CC(C)(C)c1ccc(O)cc1,inactive,
CCNc1nc(Cl)nc(NC(C)(C)C)n1,inactive,
O=C(O)C(F)(F)OC(F)(F)C(F)(F)OC(F)(F)C(=O)O,inactive,
CCCCCCCc1ccc(O)cc1,,33.3 µM (active)
CCCCN(CCCC)N=O,inactive,
CSC(C)(C)C=NO,inactive,
OCC(F)(F)OC(F)(F)C(F)(F)OC(F)(F)C(F)(F)OC(F)(F)CO,inactive,
